Rows were chosen to be rich in hits. Some 21% of all compounds tested hit in one or more screens of this group.
Pf growth 96h: P. falciparum growth inhibition at 96 hours | P. falciparum luciferase reporter growth, 96 h | 6.9% of 320,000 active | Potency, µM (doses to about 28.7 µM), usual class: inhibitors | AID 504834
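Readout is luminescence from an integrated firefly luciferase in P. falciparum. Red cells, 2% hematocrit and 0.05% parasitemia final, were cultured with compound through two parasite generations (96 hours) at 37 C, 5% CO2.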
HCMV inh: blocks human cytomegalovirus replication | HFF cells, HCMV-luciferase reporter, 72 h; hits give low values | activity change, negative = inhibition, % at 57.5 µM | 4.5% of 410,000 active | AID 1259415; in the data active = activity change below about -60%; inconclusive = no clear call, values can overlap the other calls; inactive = above about -39%
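Human foreskin fibroblasts infected with luciferase-reporter HCMV at MOI 1 PFU/cell, compounds at two doses. Luciferase measured 72 h post infection; normalized to buffer-only basal and Salinomycin (10uM) controls.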
Shiga toxin inh: inhibitors of Shiga toxin in Vero cells. Vero cells, Shiga toxin protein synthesis inhibition reporter. inhibition, % at 38.7 µM. 9.2% of 290,000 active. AID 2315; in the data active = inhibition mostly above about 28%, no sharp cut-off; inactive = mostly below about 43%
Cycloheximide cs: counter-screen hit for Shiga toxin inhibitors, cycloheximide; cell reporter, cycloheximide protein synthesis inhibition counterscreen; max response, %; 12% of 300,000 active; in the data active = max response mostly above about 13%, no sharp cut-off; inactive = mostly below about 14%; also: read at 38.3 µM for the half of the compounds with a filed dose
Pf growth 48h: inhibits P. falciparum growth in the first generation, 48 h; P. falciparum luciferase growth in erythrocytes, 48 h; Potency, µM (series often up to 28.7 µM), hits mostly inhibitors; 5.9% of 310,000 active; AID 504832
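Erythrocytes infected with P. falciparum carrying an integrated firefly luciferase reporter (2% hematocrit, 0.1% parasitemia final) were exposed to compounds in RPMI 1640 with 0.5% Albumax at 37 C, 5% CO2. Growth inhibition was scored as reduced luminescence.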
HCV inh: inhibitors of hepatitis C virus infection; Huh7.5.1 HCVcc-Cre infection, luciferase reporter, 44 h; Potency, µM (doses to about 41.8 µM), most hits filed as inhibitors; 3.4% of 340,000 active
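Luciferase read-out (15 sec integration) after a 15 min room-temperature substrate step quantifies HCVcc-Cre infection. Cells, 1,000 per well, had compound added 4 h post-plating, then virus at ~0.5 moi, and were cultured 44 h.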
A number is an active result. Unless noted, calls follow the shape of the dose curve; as a rule, active = well fitted inhibition curve with a large enough effect; inconclusive = small, poorly fitted or top-dose-only effect, or another doubt; inactive = no such curve, though single readings can be large or run the other way.

Cn1c(CO)cnc1SCc1ccc(Cl)cc1 was read as Pf growth 96h inactive, HCMV inh inactive, Shiga toxin inh inactive, Cycloheximide cs 20, Pf growth 48h inactive and HCV inh inactive.
Screening CC1CCN(c2c(NCC3CCC(C(=O)NCc4ccccc4Cl)CC3)c(=O)c2=O)CC1 (stereo not drawn) returned Pf growth 96h inconclusive, HCMV inh inactive, Shiga toxin inh inactive, Cycloheximide cs inactive, Pf growth 48h inconclusive and HCV inh inactive.
For Cc1ccc(CN(c2ccc(C(=O)NCC3CCCO3)cc2)S(C)(=O)=O)cc1 (stereo not drawn) the results were Pf growth 96h inactive, HCMV inh inconclusive, Shiga toxin inh inactive, Cycloheximide cs inactive, Pf growth 48h inactive and HCV inh inactive.
COc1cc(SC)ccc1C(=O)Nc1c(C)cccc1C was read as Pf growth 96h inconclusive, HCMV inh inconclusive, Shiga toxin inh inactive, Cycloheximide cs 13.0, Pf growth 48h inconclusive and HCV inh inactive.
`COc1ccc(-c2nn(C)c3sc(C(=O)NCCN(C)C)cc23)cc1OC` gave Pf growth 96h inactive, HCMV inh inactive, Shiga toxin inh inactive, Cycloheximide cs inactive, Pf growth 48h inactive and HCV inh inconclusive.
COc1ccccc1NC(=O)c1sc2nc(-c3cc4cc(Cl)ccc4oc3=O)[nH]c(=O)c2c1C was read as HCMV inh inactive.
O=C(Nc1ccccn1)C1COc2ccccc2O1 (stereo not drawn) was read as Pf growth 96h 5.9µM, HCMV inh inactive, Shiga toxin inh 64, Cycloheximide cs 32, Pf growth 48h inactive and HCV inh inactive.
`COc1ccc(CCNC(=O)Cn2cc(S(=O)(=O)Cc3ccc(F)cc3)c3ccccc32)cc1OC` gave HCMV inh inactive.
`Cc1ccc(OCCn2c(=O)sc3ccccc32)cc1` gave Pf growth 96h inconclusive, HCMV inh inactive, Shiga toxin inh 61, Cycloheximide cs 45, Pf growth 48h inactive and HCV inh inactive.
`CC(=O)Nc1ccc(-c2ccnc3c2CC(C(=O)Nc2cccc(Oc4ccccc4)c2)O3)cc1` (stereo not drawn) gave HCMV inh inactive.
`COc1ccc(/C=C/C(=O)Nc2ccc3nc(N4CCC(C)CC4)cc(C)c3c2)cc1OC` gave HCMV inh -88.
Screening COc1cccc(N=Nc2c(N)[nH]n3c(=O)c4c(nc23)CCCC4)c1 returned Pf growth 96h inconclusive, HCMV inh inconclusive, Shiga toxin inh inactive, Cycloheximide cs inactive, Pf growth 48h inactive and HCV inh inconclusive.
For Cc1cc(C)n(-c2nc(NCCN(C)C)c3c4c(sc3n2)CCCC4)n1 the results were Pf growth 96h inactive, HCMV inh -82, Shiga toxin inh inactive, Cycloheximide cs inactive, Pf growth 48h inconclusive and HCV inh inconclusive.
Screening COc1nc(-c2ccccc2)ccc1-c1noc(COc2ccccc2)n1 returned HCMV inh inactive, Shiga toxin inh inactive, Cycloheximide cs inactive, Pf growth 48h inactive and HCV inh inactive.
Screening C/C(=N\NC(=O)c1c(C)nc2ccccn12)c1ccco1 returned Pf growth 96h inactive, HCMV inh inactive, Shiga toxin inh 42, Cycloheximide cs 32, Pf growth 48h inactive and HCV inh inactive.
`COc1ccc(C(=O)NCCN2CCCC2)cc1` gave Pf growth 96h inactive, HCMV inh inactive, Shiga toxin inh inactive, Cycloheximide cs inactive, Pf growth 48h inactive and HCV inh inactive.
For COc1cccc(-c2nnc(SCC(=O)N(C(C)C)C(C)C)o2)c1 the results were Pf growth 96h inactive, HCMV inh inactive, Shiga toxin inh 55.8, Cycloheximide cs inactive, Pf growth 48h inactive and HCV inh inactive.
Cc1cc(C)c(NC(=O)Nc2ccccc2)c(C)n1 was read as Pf growth 96h inactive, HCMV inh inactive, Pf growth 48h inactive and HCV inh inactive.
Screening O=C(Nc1ccc(Oc2ccccc2)nc1)C1CCCCN1Cc1ccc(OCCO)cc1 (stereo not drawn) returned Pf growth 96h inconclusive, HCMV inh inactive, Shiga toxin inh inactive, Cycloheximide cs 22, Pf growth 48h inconclusive and HCV inh inactive.
`CCN1CCN(C(=O)c2cc(S(=O)(=O)N3CCCCC3)ccc2Cl)CC1` gave Pf growth 96h 10µM, HCMV inh inactive, Shiga toxin inh inactive, Cycloheximide cs inactive and Pf growth 48h inactive.
Screening Cc1cc2cc3c(cc2nc1SCc1ccc(C(=O)O)cc1)OCCO3 returned Pf growth 96h 9.28µM, HCMV inh inactive, Shiga toxin inh inactive, Cycloheximide cs inactive, Pf growth 48h inactive and HCV inh inconclusive.
